Here are results for 91 variants from a collection of fitness landscapes (doi:10.1016/j.celrep.2020.107928).

The chains are these.
B1: Caulobacter ParB omega fusion; a variant is named by its letters at X, in order, B8GW30 (parent)
chain: MESVVVGEPGMSEGRRGLGRGLSALLGEVDAAPAQAPGEQLGGSREAPIEILQRNPDQPRRTFREEDLEDLSNSIREKGVLQPILVRPSPDTAGEYQIVAGERAWRAAQRAGLKTVPIMVRELDDLAVLEIGIIENVQRADLNVLEEALSYKVLMEKFERTQENIAQTIGKSXSHVANXMRLLXLPDEVQSYLVSGELTAXHARAIAAAADPVALAKQIIEGGLSVRETEALARKAPNLSAGKSKGGRPPRVKDTDTQALESDLSSVLGLDVSIDHRGSTGTLTITYATLEQLDDLCNRLTRGI

The full ranking holds about 81,000 sequences; the median of “one-hybrid fitness for binding parS DNA” is about -0.17, and the highest 2% start at about 0.51. Only a selection was taken, and the highest values are over-represented in it overall.

The assay covers variants of B1. The assay is described as follows: one-hybrid fitness for binding parS DNA (scaled: cognate 1, non-cognate 0); higher = stronger binding. Particulars: with parS DNA site. The method in brief:
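The reporter was HIS3, with the binding site 19 bp from the promoter, in E. coli USO used for bacterial one-hybrid selection of Caulobacter ParB libraries with four specificity codons randomised. Growth was on M9 lacking histidine, with 0.1 mM IPTG and 5 mM 3-AT, for 48 hours at 37°C. Illumina sequencing covered plasmids before and after selection; three replicate libraries were pooled and variants with under 10 reads dropped. A fitness score is the log change in variant-to-wild-type read ratio, rescaled to the cognate and non-cognate references.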
Consider AKFS, for which the “one-hybrid fitness for binding parS DNA” value is at most 0.2.
On to MTSR, for which the “one-hybrid fitness for binding parS DNA” value was at most 0.2.
For the variant VNNR, the “one-hybrid fitness for binding parS DNA” value is at most 0.2.
The value for RRHD was at most 0.2.
The value for RRHN was 0.689.
The value for RRHH was at most 0.2; that for RRHP was at most 0.2.
In the case of RRHS, the “one-hybrid fitness for binding parS DNA” value was found to be 0.645.
RRHK: the “one-hybrid fitness for binding parS DNA” value was at most 0.2.
The value for LFLC was at most 0.2.
As to DLIT, the “one-hybrid fitness for binding parS DNA” value was at most 0.2.
Turning to RDNY, the “one-hybrid fitness for binding parS DNA” value is at most 0.2.
As for TIRM, the figure is at most 0.2; as for VENG, at most 0.2; as for NEVT, at most 0.2.
As for GRRY, the figure is at most 0.2.
As for QQLD, the figure is at most 0.2.
With MQRR, the “one-hybrid fitness for binding parS DNA” value is at most 0.2.
As for PCLL, the figure is at most 0.2.
The value for ARAW was at most 0.2; that for RIVC was 0.942; that for RIVM was 0.281.
The value for RIKQ was at most 0.2; that for RIVQ was at most 0.2; that for RIKR was at most 0.2.
RIKC: the “one-hybrid fitness for binding parS DNA” value amounted to 0.805.
The value for MKRV was at most 0.2.
As for NFAC, the figure is at most 0.2; as for RFAC, 0.91; as for RFFN, 0.262.
RFFC: the “one-hybrid fitness for binding parS DNA” value stood at 0.674.
As for RFFY, the figure is 0.269; as for RFAN, 0.372.
The value for WGLC was at most 0.2; that for MPTN was at most 0.2.
As for GFLD, the “one-hybrid fitness for binding parS DNA” value was at most 0.2.
As for EFEC, the figure is at most 0.2.
The value for RQAR was at most 0.2.
As for RQAY, the figure is 0.444; as for RQAG, 1.
For RQFG, the “one-hybrid fitness for binding parS DNA” value was 0.917.
RQFD: the “one-hybrid fitness for binding parS DNA” value was at most 0.2.
As for RQFN, the figure is 0.363.
The value for WVPR was at most 0.2; that for RQWP was at most 0.2.
As for RQAP, the figure is at most 0.2; as for RQAH, at most 0.2; as for RQSP, at most 0.2.
For RQQS, the “one-hybrid fitness for binding parS DNA” value is 0.987.
As for RQWH, the figure is at most 0.2; as for RQQP, at most 0.2.
The value for RQAS was 0.988.
The value for RQWS was 0.959; that for RQSN was 0.438.
RQQD: the “one-hybrid fitness for binding parS DNA” value is at most 0.2.
The value for RQSS was 0.979.
The value for KHSR was at most 0.2; that for ICNS was at most 0.2; that for TSSN was at most 0.2.
For FLHK, the “one-hybrid fitness for binding parS DNA” value was at most 0.2.
For SFKN, the “one-hybrid fitness for binding parS DNA” value is at most 0.2.
The value for PRKR was at most 0.2.
As for NSVS, the “one-hybrid fitness for binding parS DNA” value was at most 0.2.
The value for GRDV was at most 0.2; that for RQFH was at most 0.2.
As for RQLP, the figure is at most 0.2; as for RQLN, 0.439.
For the variant RQFP, the “one-hybrid fitness for binding parS DNA” value was at most 0.2.
As for RQYN, the figure is 0.393; as for RQLS, 1.02.
The value for RQCS was 0.976.
Take RQYS: the “one-hybrid fitness for binding parS DNA” value was found to be 1.
As for RQCH, the figure is at most 0.2; as for RQYP, at most 0.2.
Take RQCN: the “one-hybrid fitness for binding parS DNA” value worked out at 0.416.
Turning to RQFS, the “one-hybrid fitness for binding parS DNA” value is 0.957.
As for AMKF, the figure is at most 0.2.
The value for SCQY was at most 0.2.
As for YPKA, the figure is at most 0.2; as for IKCR, at most 0.2.
AFFR: the “one-hybrid fitness for binding parS DNA” value is at most 0.2.
Regarding MTRW, the “one-hybrid fitness for binding parS DNA” value was at most 0.2.
As for RQGN, the figure is 0.441; as for RQHS, 0.988.
As for RQRN, the figure is 0.451; as for RQGS, 0.978; as for RQHP, at most 0.2.
The value for RQHN was 0.425.
On to RQRD, for which the “one-hybrid fitness for binding parS DNA” value is at most 0.2.
The value for RQRS was 0.918; that for RQGP was at most 0.2.
